ATXN2 expr inh – reduces ATXN2 reporter expression in HEK-293 cells; HEK-293 ATXN2-luciferase reporter, luminescence, 24 h; Potency, µM (titrated, usually from 57 µM), for inactives: top-dose activity change, negative = inhibition, most hits filed as inhibitors; actives 0.72% (n = 360,000); AID 1745845; further: on the % scale 0 is the no-effect control and ±100 the full control effect; nearly all actives have a fitted effect of over 55% in size
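qHTS (up to 57 uM final) was run with 24 h compound exposure of reporter cells at 37 °C. Each well was multiplexed: SteadyGlo luminescence measured ATXN2-luciferase expression after a fluorogenic Gly-Phe-AFC viability readout (25 uM final).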
ATXN viability – reduces viability in counter-screen for ATXN expression inhibitors; S2 cells (HEK-293 line with an ATXN2-luciferase reporter) viability, CellTiter-Fluor protease fluorescence, 24 h; Potency, µM (doses to about 56.7 µM), usual class: cytotoxic; actives 0.49% (n = 400,000); further: nearly all actives have a fitted effect of over 40% in size
KB-V1 cytotox – kills drug-selected multidrug resistant KB-V1 cells; KB-V1 MDR cells viability, CellTiter-Glo, 72 h; Potency, µM (series often up to 46.1 µM), most hits filed as cytotoxic; actives 3.4% (n = 400,000); AID 1347076; further: on the % scale 0 is the no-effect control and ±100 the full control effect; nearly all actives have a fitted effect of over 60% in size
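qHTS viability screen in drug-selected KB-V1 MDR cells: 72 h compound treatment at 37 degrees C, ATP luminescence end point.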
KB-3-1 cytotox – KB-3-1 parental cell cytotoxicity. Potency, µM (titrated, usually from 46.1 µM), usual class: cytotoxic. actives 1.4% (n = 400,000). KB-3-1 viability, CellTiter-Glo ATP luminescence, 72 h; further: on the % scale 0 is the no-effect control and ±100 the full control effect; nearly all actives have a fitted effect of over 60% in size
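Multi-concentration cytotoxicity screen in KB-3-1 cells grown in DMEM lacking phenol red with 10% FBS. After 72 h at 37 °C with compound, ATP-dependent luminescence was recorded.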
HT1080 IDH1KD tx – HT-1080 IDH1 knockdown cell toxicity (counter line) | actives 2% (n = 360,000) | HT-1080 IDH1 knockdown viability, ATP luminescence, 48 h | Potency, µM (doses to about 46.1 µM), inactives show at the highest dose activity, negative = toxicity, hits mostly cytotoxic;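 further: 0% = DMSO wells and -100% = cell-free medium wells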
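Cytotoxicity counter-line: IDH1KD HT-1080, 48 h, CellTiter-Glo. Curves classed by r2, magnitude and activity.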
HT1080-NT tox – kills 2HG-producing HT-1080-NT fibrosarcoma cells | HT-1080-NT fibrosarcoma viability, CellTiter-Glo ATP luminescence, 48 h | Potency, µM (series often up to 46.1 µM), inactives show top-dose activity, negative = less viability, actives largely listed as cytotoxic | actives 1.6% (n = 360,000) | AID 686970;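 further: NT is the 2HG producing partner of a matched IDH1 knockdown line; 0% = DMSO-treated cells and -100% = media-only wells without cells; nearly all actives have a fitted effect of over 55% in size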
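Toxicity toward the 2HG-producing NT line was scored as %Activity, normalised to DMSO and no-cell wells, from CellTiter-Glo luminescence after 48 hours' treatment.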
* = called active by the depositor; ! = a repeat was not active; [ ] = another dose, or the depositor's remark. Shown are actives, neighbours in structure and some others; about 6.2% of the full set was active somewhere. The call rests on the fitted dose curve; in most records, active means well fitted curve in the direction sought with a large enough effect; inconclusive means small, poorly fitted or top-dose-only effect, or another doubt; inactive means no such curve, though single readings can be large; an effect the other way counts as inactive or inconclusive. Potency means the concentration at half of the fitted maximal effect.

Results for S=C(NCc1ccccc1)NC1CCCCC1 ?
ATXN2 expr inh: -19%; ATXN viability: inactive; KB-V1 cytotox: inactive; KB-3-1 cytotox: inactive; HT1080 IDH1KD tx: 1%; HT1080-NT tox: -2%

What do the screens show for `CC(=O)c1cccc(-c2ccnc3c2CC(C(=O)Nc2ccccc2)O3)c1` (stereo unspecified)?
ATXN2 expr inh: -13%; ATXN viability: inactive; KB-V1 cytotox: 21µM*; KB-3-1 cytotox: inactive; HT1080 IDH1KD tx: 2%; HT1080-NT tox: -15%

Results for COc1cc2c(c(OC)c1OC)-c1ccc(SC)c(=O)cc1C(NC(=O)C(F)(F)F)CC2 (stereo unspecified) ?
ATXN2 expr inh: 16%; ATXN viability: inactive; KB-V1 cytotox: 0.13µM*; KB-3-1 cytotox: 0.052µM*; HT1080 IDH1KD tx: 0.0065µM*; HT1080-NT tox: 0.0092µM*

How did Cc1nc(N2CCCC2)ncc1C(=O)NCc1ccccc1Cl do in these assays?
ATXN2 expr inh: 5%; ATXN viability: inactive; KB-V1 cytotox: inactive; KB-3-1 cytotox: inactive

How did C=CCc1c(C)nc(SC)nc1Nc1ccc(C(C)=O)cc1 do in these assays?
ATXN2 expr inh: 33%; ATXN viability: inactive; KB-V1 cytotox: 12µM*; KB-3-1 cytotox: inactive; HT1080 IDH1KD tx: -6%[9.24 µM]; HT1080-NT tox: -11%

Results for CCOC(=O)c1c(C)[nH]c(C(=O)N/N=C/c2ccc(Br)cc2)c1C ?
ATXN2 expr inh: -34%; ATXN viability: inconclusive; KB-V1 cytotox: inactive; KB-3-1 cytotox: inconclusive; HT1080 IDH1KD tx: 0.092µM*; HT1080-NT tox: 0.15µM*

What do the screens show for `Cc1cc(C)n2nc(SCc3ncc(-c4ccccc4)o3)nc2n1`?
ATXN2 expr inh: 4%; ATXN viability: inactive; KB-V1 cytotox: inactive; KB-3-1 cytotox: inactive; HT1080 IDH1KD tx: -3%; HT1080-NT tox: 2%

Results for CCCCOc1c(C(=O)c2c(F)cc(C)cc2F)cnc2n[nH]cc12 ?
ATXN2 expr inh: 9.7µM*

Results for CC(=O)c1ccc(NC(=O)c2noc(C(C)C)c2[N+](=O)[O-])cc1 ?
ATXN2 expr inh: 24%; ATXN viability: inactive; KB-V1 cytotox: inactive; KB-3-1 cytotox: inactive; HT1080 IDH1KD tx: 3%; HT1080-NT tox: 8%

How did Cc1cc2c(cc1C)-n1nnnc1C(N1CCN(C(=O)OCc3ccccc3)CC1)C(=O)N2 (stereo unspecified) do in these assays?
KB-V1 cytotox: 18µM*; KB-3-1 cytotox: inconclusive; HT1080 IDH1KD tx: inconclusive; HT1080-NT tox: inconclusive

What do the screens show for `Cc1cc(C(=O)OCC(=O)N2CC(=O)Nc3ccccc32)c(C)n1-c1ccccc1`?
ATXN2 expr inh: -10%; ATXN viability: inactive; KB-V1 cytotox: 16µM*; KB-3-1 cytotox: inactive; HT1080 IDH1KD tx: 7%; HT1080-NT tox: 10%

Results for Cc1[nH]n(-c2ccccc2)c(=O)c1N=Nc1nccs1 ?
ATXN2 expr inh: 22µM*; KB-V1 cytotox: inconclusive; KB-3-1 cytotox: inactive; HT1080 IDH1KD tx: 4µM*; HT1080-NT tox: 11µM*

Results for CCn1c(-c2ccccc2F)nc2cc(C(=O)NCc3ccc(C)o3)cc(NC(C)=O)c21 ?
ATXN viability: inactive

What do the screens show for `CC(=O)Nc1ccc(C(=O)N2CCCC(n3cc(C(=O)NCC(C)C)nn3)C2)cc1` (stereo unspecified)?
ATXN viability: inactive

What do the screens show for `CCc1ccc(N(C(=O)CNC(=O)c2ccco2)C(C(=O)NC2CCCC2)c2cccnc2)cc1` (stereo unspecified)?
ATXN2 expr inh: 21%; ATXN viability: inactive; KB-V1 cytotox: inactive; KB-3-1 cytotox: inactive; HT1080 IDH1KD tx: 10%; HT1080-NT tox: 1%
